# According to PubChem BioAssay (Tox21):
# Several values for one entry are separate records, joined by “and”; a condition that tells them apart may be missing. Equal values may be shown once. Inconclusive results are not listed. A call without a number means that no potency is given here. Values without a mark were called inactive. Activity calls are given as the source filed them. Calls follow the shape of the dose curve; as a rule, active = well fitted curve in the direction sought with a large enough effect in the repeat runs; inconclusive = weak or mixed curves; inactive = no such curve, though single readings can be large; an effect the other way counts as inactive or inconclusive.
# Target: Voltage-gated inwardly rectifying potassium channel KCNH2 (Homo sapiens) (UniProt Q12809)
# Assay: Human Ether-a-go-go-Related Gene (hERG) channel small molecule antagonists: fluorescence cell-based qHTS assay (AID 1671200);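 as to activity change, negative = inhibition: hERG-expressing U2OS cells given a thallium stimulus after FluxOR II dye loading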
# Details: hERG-U2OS cells, FluxOR thallium flux fluorescence; series mostly up to 76.8 µM
# Outline: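 Measured: Tl+ flux via fluorescence (480/540 nm) in hERG-expressing U2OS cells after 1 h dye loading at room temperature.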
# Also: nearly all actives have a fitted effect of over 50% in size.
# Potency is read from the fitted curve at half-maximal effect.
# Sequence of Voltage-gated inwardly rectifying potassium channel KCNH2 (Homo sapiens) (Q12809 whole entry, looked up): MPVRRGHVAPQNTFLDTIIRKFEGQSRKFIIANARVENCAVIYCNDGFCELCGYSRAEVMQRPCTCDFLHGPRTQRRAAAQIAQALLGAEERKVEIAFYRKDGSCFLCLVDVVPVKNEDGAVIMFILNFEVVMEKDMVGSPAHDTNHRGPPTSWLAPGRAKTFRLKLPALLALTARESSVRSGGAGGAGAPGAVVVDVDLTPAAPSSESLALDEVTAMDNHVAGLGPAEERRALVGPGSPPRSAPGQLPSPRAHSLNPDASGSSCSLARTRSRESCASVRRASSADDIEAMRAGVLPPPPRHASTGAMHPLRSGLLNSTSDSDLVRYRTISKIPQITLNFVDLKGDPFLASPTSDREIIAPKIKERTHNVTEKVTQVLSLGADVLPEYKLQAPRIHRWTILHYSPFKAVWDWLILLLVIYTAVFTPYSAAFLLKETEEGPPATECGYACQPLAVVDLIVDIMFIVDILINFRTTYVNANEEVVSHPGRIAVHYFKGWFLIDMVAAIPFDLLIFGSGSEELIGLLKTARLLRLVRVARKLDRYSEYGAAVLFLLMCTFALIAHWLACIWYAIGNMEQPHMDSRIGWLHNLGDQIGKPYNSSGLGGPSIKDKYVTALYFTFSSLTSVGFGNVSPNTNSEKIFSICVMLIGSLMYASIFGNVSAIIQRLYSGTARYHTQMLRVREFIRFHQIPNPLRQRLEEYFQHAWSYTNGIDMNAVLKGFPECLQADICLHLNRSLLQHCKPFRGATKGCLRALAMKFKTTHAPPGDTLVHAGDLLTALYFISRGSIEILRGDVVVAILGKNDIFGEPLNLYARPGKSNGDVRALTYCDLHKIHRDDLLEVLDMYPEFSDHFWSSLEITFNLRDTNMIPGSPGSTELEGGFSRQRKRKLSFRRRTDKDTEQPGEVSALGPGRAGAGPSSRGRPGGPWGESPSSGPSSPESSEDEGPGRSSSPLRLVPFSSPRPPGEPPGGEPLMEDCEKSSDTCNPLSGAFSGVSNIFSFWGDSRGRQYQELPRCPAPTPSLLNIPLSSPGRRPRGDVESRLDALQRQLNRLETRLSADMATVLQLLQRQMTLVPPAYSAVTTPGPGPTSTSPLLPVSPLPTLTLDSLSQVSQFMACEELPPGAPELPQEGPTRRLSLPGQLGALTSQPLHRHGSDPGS
Structure (SMILES),Potency,"activity change, negative = inhibition"
CO[Si](CCC1CCC2OC2C1)(OC)OC (configuration not stated),inactive,
Cc1cc2c(C(C)C)c(O)c(O)c(C=O)c2c(O)c1-c1c(C)cc2c(C(C)C)c(O)c(O)c(C=O)c2c1O,inactive,
CCCC(CC)CCCCCCCN (configuration not stated),28.2 µM (active),
N[C@@H](CSSC[C@H](N)C(=O)O)C(=O)O,,-0.819% [at 0.29 µM]
Brc1ccccn1,inactive,
CN(Cc1cc(Br)cc(Br)c1N)C1CCCCC1,10.7 µM (active),
CCCCCCOc1ccc(O)cc1,inactive,
C=C1C(C)(C)[C@@]2(Cl)C(Cl)[C@]1(Cl)C(Cl)(Cl)C2(Cl)Cl (some centres not stated),27 µM (active),
NC(=O)C(=O)N/N=C/c1ccc([N+](=O)[O-])o1,inactive,
CC1CCCCC1,inactive,
O=C1Nc2ccc(Cl)cc2[C@@](C#CC2CC2)(C(F)(F)F)O1,inactive,
Nc1ccc2cc3ccc(N)cc3nc2c1,inactive,
Clc1cc(Cl)c(-c2c(Cl)c(Cl)cc(Cl)c2Cl)cc1Cl,inactive,
S=P(N1CC1)(N1CC1)N1CC1,inactive,
O=C1NCN(c2ccccc2)C12CCN(CCCC(c1ccc(F)cc1)c1ccc(F)cc1)CC2,0.19 µM (active),
O=C(O)CC(=O)O,inactive,
CCCC(=O)OCC(COC(=O)CCC)OC(=O)CCC,inactive,
CCO[Si](C)(C)OCC,inactive,
NC(=O)c1ccccc1N,inactive,
CC1CCCNC1 (configuration not stated),inactive,

Structure (SMILES),Potency,"activity change, negative = inhibition"
CC(C)C(=O)OCc1ccccc1,inactive,
O=S(=O)(O)c1cc(S(=O)(=O)O)c2ccc3c(S(=O)(=O)O)cc(S(=O)(=O)O)c4ccc1c2c43,,2.85% [at 15.8 µM]
CC(COC(=O)c1ccccc1)OC(=O)c1ccccc1 (configuration not stated),43.6 µM (active),
O=C[C@H](O)[C@H](O)[C@H](O)CO,inactive,
Cn1cccc1,inactive,
CCCCN(C)C,inactive,
CCOCOCC,inactive,
CC(C)=CCCC(C)O (configuration not stated),inactive,
CCOC(OCC)C(=O)c1ccccc1,inactive,
CCc1c(Br)c(Br)c(Br)c(Br)c1Br,inactive,
CCNc1nc(NC(C)CC)nc(OC)n1 (configuration not stated),inactive,
CC(=O)C=O,inactive,
CN(C)CCN1CCOCC1,inactive,
O=C=NCc1cccc(CN=C=O)c1,,0.993% [at 15.8 µM]
c1ccc(Nc2cccc3ccccc23)cc1,35.1 µM (active) and 17.4 µM (active),
CC1(C)C(=O)N(Br)C(=O)N1Br,inactive,
CCCCCCCCCCCCCCCC,inactive,
CCC(=O)CC(C)CC (configuration not stated),,2.31% [at 0.29 µM]
CCCCCCCC/C=C\CCCCCCCC(=O)N(C)CC(=O)O,inactive,

# Target: Cytochrome P450 3A4 (Homo sapiens) (UniProt P08684)
# Assay: Cytochrome P450 Family 3 Subfamily A Member 4 (CYP3A4) small molecule antagonists: luciferase reporter qHTS assay (AID 1671201)
# Details: P450-Glo CYP3A4 enzyme, luciferin luminescence, 1 h; series mostly up to 115 µM
# Outline: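 Setup: enzyme-substrate mix, compound pin transfer, 10 min RT. Reaction: NADPH regeneration solution, 1 h RT. Readout: detection reagent stops turnover, luminescence measured after 20 min, expressed in relative luminescence units.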
# Sequence of Cytochrome P450 3A4 (Homo sapiens) (P08684 whole entry, looked up): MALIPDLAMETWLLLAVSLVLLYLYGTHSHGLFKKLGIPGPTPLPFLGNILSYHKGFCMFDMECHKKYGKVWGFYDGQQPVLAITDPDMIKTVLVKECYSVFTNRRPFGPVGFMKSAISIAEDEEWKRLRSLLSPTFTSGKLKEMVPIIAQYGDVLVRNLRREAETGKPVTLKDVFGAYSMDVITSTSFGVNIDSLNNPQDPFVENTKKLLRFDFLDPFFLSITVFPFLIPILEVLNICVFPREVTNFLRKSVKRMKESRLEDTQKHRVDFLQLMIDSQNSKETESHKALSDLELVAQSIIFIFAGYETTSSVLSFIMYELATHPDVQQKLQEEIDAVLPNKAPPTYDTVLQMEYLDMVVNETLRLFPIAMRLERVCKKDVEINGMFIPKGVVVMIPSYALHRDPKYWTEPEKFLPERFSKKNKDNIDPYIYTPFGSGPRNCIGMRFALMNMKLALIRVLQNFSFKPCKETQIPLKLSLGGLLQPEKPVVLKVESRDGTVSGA
Structure (SMILES),Potency,"activity change, negative = inhibition"
CCCC(CC)CCCCCCCN (configuration not stated),3.25 µM (active),
N[C@@H](CSSC[C@H](N)C(=O)O)C(=O)O,,5.27% [at 0.435 µM]
Brc1ccccn1,inactive,
CN(Cc1cc(Br)cc(Br)c1N)C1CCCCC1,inactive,
C=C1C(C)(C)[C@@]2(Cl)C(Cl)[C@]1(Cl)C(Cl)(Cl)C2(Cl)Cl (some centres not stated),0.985 µM (active),
CC1CCCCC1,inactive,
Clc1cc(Cl)c(-c2c(Cl)c(Cl)cc(Cl)c2Cl)cc1Cl,inactive,
O=C1NCN(c2ccccc2)C12CCN(CCCC(c1ccc(F)cc1)c1ccc(F)cc1)CC2,inactive,
O=C(O)CC(=O)O,inactive,
CCCC(=O)OCC(COC(=O)CCC)OC(=O)CCC,inactive,
CCO[Si](C)(C)OCC,inactive,
NC(=O)c1ccccc1N,inactive,
CC1CCCNC1 (configuration not stated),inactive,
CC(C)C(=O)OCc1ccccc1,inactive,
O=S(=O)(O)c1cc(S(=O)(=O)O)c2ccc3c(S(=O)(=O)O)cc(S(=O)(=O)O)c4ccc1c2c43,,10.6% [at 23.6 µM]
CC(COC(=O)c1ccccc1)OC(=O)c1ccccc1 (configuration not stated),inactive,
Cn1cccc1,inactive,
CCCCN(C)C,inactive,
CCOCOCC,inactive,
CC(C)=CCCC(C)O (configuration not stated),inactive,
CCOC(OCC)C(=O)c1ccccc1,inactive,
CC(=O)C=O,inactive,
O=C=NCc1cccc(CN=C=O)c1,4.25 µM (active),
c1ccc(Nc2cccc3ccccc23)cc1,36.1 µM (active) and 79.6 µM (active),
CC1(C)C(=O)N(Br)C(=O)N1Br,inactive,
CCCCCCCCCCCCCCCC,inactive,
CCC(=O)CC(C)CC (configuration not stated),,-0.0732% [at 0.435 µM]
CCCCCCCC/C=C\CCCCCCCC(=O)N(C)CC(=O)O,inactive,
